Measured values as given in PubChem BioAssay (NCI).
The panel holds about 79,000 compounds, 15% with a hit somewhere; the sample as a whole holds those more often. A number with no mark means an inactive call. The source made the active and inactive calls. No stated cut-off is given here; in the data, active means growth inhibition above about 70%; inactive means the rest.

Test: NCI Yeast Anticancer Drug Screen. Data for the rad18 strain (AID 177)
Settings: S. cerevisiae rad18 mutant growth inhibition, stronger effect = higher value
Experimental: Growth inhibition of yeast strains with defined genetic alterations is measured as a screen for potential anti-cancer activity. Selected strains with alterations in DNA damage repair or cell cycle control were exposed to compounds and growth inhibition was measured relative to vehicle treated controls. The strain used in this assay is rad18

| SMILES | growth inhibition (at 1.2 µM) [%] | growth inhibition (at 3.7 µM) | growth inhibition (at 11.0 µM) | growth inhibition (at 33.0 µM) | growth inhibition (at 100.0 µM) |
| --- | --- | --- | --- | --- | --- |
| S=c1nc(Cl)cc2[nH]c(Cl)cn12 | 1 | 3% | 14% | 44% | 96% (active) |
| COc1ccc(SCc2cc(OC)ccc2OC)cc1 | -5 | -5% | -3% | -16% | -1% |
| COC(=O)c1n[nH]c(C)c1N=NN(C)CCC#N | 16 | 68% | 95% (active) | 98% (active) | 99% (active) |
| O=C1C(Cl)=C(Cl)C(Cl)(Cl)C(Cl)C1(Cl)Cl (stereo not given) | 40 | 73% (active) | 90% (active) | 99% (active) | 99% (active) |
| CNc1ccc(Cc2c[nH]c3ccccc23)cc1 | -54 | -64% | -51% | -8% | 20% |
| Cc1ccc(CNc2ccc(Br)cc2)cc1 | -6 | -15% | -7% | 49% | 77% (active) |
| CCc1nc(N)nc(N)c1-c1ccc(NCCCCCCN)c([N+](=O)[O-])c1 | -4 | -6% | -5% | -17% | -23% |
| Oc1ccc(Br)cc1C=NC1CCCCC1 | 5 | 11% | 29% | 92% (active) | 97% (active) |
